Results: PubChem BioAssay (Tox21)
Inconclusive results are not listed. Calls of active or inactive are those of the source. Unless noted, the call rests on the fitted dose curve; in most records, active means well fitted curve in the direction sought with a large enough effect in the repeat runs; inconclusive means weak or mixed curves; inactive means no such curve, though single readings can be large; an effect the other way counts as inactive or inconclusive.

Experiments:
[1] = qHTS assay to identify small molecule antagonists of the estrogen related receptor (ERR) signaling pathway from Tox21 library - cell viability counter screen (AID 1224834); further: nearly all actives have a fitted effect of over 30% in size
Summary of the method: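 ERR cells, 2,000/well; 6 h settle at 37 C/5% CO2; pin-tool compound transfer in DMSO; 17.5 h at 37 C; CellTiter-Fluor, 30 min; fluorescence intensity.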

[2] = molecular target: Luciferin 4-monooxygenase (Photinus pyralis) (UniProt P08659); test: qHTS assay to identify small molecule inhibitors of firefly luciferase (AID 1224835); further: nearly all actives have a fitted effect of over 25% in size
Summary of the method: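 Quantitative HTS format; KM concentrations of both substrates. Purified P. pyralis FLuc activity quantified from luminescence images.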

[3] = qHTS assay to identify small molecule antagonists of the constitutive androstane receptor (CAR) signaling pathway - cell viability counter screen (AID 1224837); further: nearly all actives have a fitted effect of over 45% in size
Summary of the method: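 Viability was measured with CellTiter-Fluor in a HepG2 line carrying stably transfected hCAR and a CYP2B6-2.2kb construct. Cells were exposed for 23 hr at 37 C to 15 compound concentrations with 50 nM CITCO as agonist.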

[4] = molecular target: Nuclear receptor subfamily 1 group I member 3 (Homo sapiens) (UniProt Q14994); test: qHTS assay to identify small molecule agonists of the constitutive androstane receptor (CAR) signaling pathway (AID 1224839); further: nearly all actives have a fitted effect of over 15% in size
Summary of the method: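 Compounds tested at 15 concentrations on HepG2 cells stably harbouring hCAR and CYP2B6-2.2kb reporter constructs, co-treated with PK11195 (0.75 uM final), 24 h at 37 C; luminescent reporter signal quantified.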

[5] = qHTS assay to identify small molecule antagonists of the estrogen related receptor signaling pathway with the pleiotropic PPARgamma coactivator (PGC) from Tox21 10K library - cell viability counter screen (AID 1224840; active means well fitted cell-killing curve with a large enough effect in the repeat runs, not every such curve was filed as active; further: nearly all actives have a fitted effect of over 40% in size)
Summary of the method: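 Multiplexed viability counter screen in the PGC/ERR cell line: cells treated with DMSO-dissolved compounds for 17.5 hours at 37 C, then viability measured as CellTiter-Fluor fluorescence.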

[6] = qHTS assay to identify small molecule agonists of the hypoxia (HIF-1) signaling pathway - cell viability counter screen (AID 1224844; calls by dose curve; further: nearly all actives have a fitted effect of over 50% in size; further: potency means the concentration at half of the fitted maximal effect)
Summary of the method: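 Cytotoxicity was measured in parallel with the HRE-driven beta-lactamase readout: after 17 hrs of compound exposure at 37C, HRE-bla ME-180 cells received CellTiter-Glo and luminescence was recorded 30 min later.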

[7] = qHTS assay to identify small molecule agonists of H2AX (AID 1224845; active means well fitted activation curve with a large enough effect in the signal ratio in the repeat runs, not every such curve was filed as active; the % refers to the signal ratio)
Summary of the method: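 Wild-type CHO-K1 cells plated overnight, then exposed 3 hr at 37C to compounds at 15 concentrations (0.76% DMSO). Lysed, then HTRF anti-pH2AX(S139)-cryptate/anti-H2AX-d2 detection after 24 hr at room temperature; emissions 665 and 620 nm.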

[8] = qHTS assay to identify small molecule agonists of the hypoxia (HIF-1) signaling pathway (AID 1224846; active means well fitted activation curve with a large enough effect in the signal ratio in the repeat runs, not every such curve was filed as active; the % refers to the signal ratio)
Summary of the method: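 Compounds from the Tox21 10K library, dissolved in DMSO, are tested for induction of a hypoxia response element–controlled beta-lactamase reporter in ME-180 cells. Exposure lasts 17 hrs at 37C after a 5 hr settling period, followed by CCF4-AM FRET substrate.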

[9] = qHTS assay to identify small molecule agonists of H2AX - cell viability counter screen (AID 1224847; calls by dose curve; further: top concentration of the series differs between compounds; nearly all actives have a fitted effect of over 30% in size)
Summary of the method: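 Compounds tested at 15 concentrations were incubated 3 hr at 37C with wild-type CHO-K1 cells; cellular ATP-based luminescence (CellTiter-Glo) indicated viability.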

[10] = qHTS RealTime-Glo MT Cell Viability Assay in HepG2 cells - 24 hour (AID 1224867); further: nearly all actives have a fitted effect of over 50% in size
Summary of the method: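 Cell number in HepG2 cultures estimated from NanoLuc luminescence generated by metabolic reduction of a prosubstrate by living cells. The homogeneous, nonlytic format allowed repeated reads at 0, 8, 16, 24, 32 and 40 h of compound exposure.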

[11] = A CellTox Green Cytotoxicity Assay to monitor cytotoxicity in HEK293 cells - 0 hour (AID 1224869); further: nearly all actives have a fitted effect of over 50% in size
Summary of the method: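 Cells (HEK293, 600/well) and dye reagent are dispensed together. After 5 h at 37 C, 23 nL compound is pinned in. Plates stay at 37 C for 40 h with fluorescence read at 0h, 8h, 16h, 24h, 32h and 40h.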

[12] = qHTS assay to identify small molecule agonists of the constitutive androstane receptor (CAR) signaling pathway - cell viability counter screen (AID 1224836); further: nearly all actives have a fitted effect of over 45% in size
Summary of the method: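 23 h treatment, 37 C, 5% CO2. Cell line: HepG2 stably expressing hCAR with a CYP2B6-2.2kb construct. Co-treatment: PK11195, 0.75 uM final. Read-out: CellTiter-Fluor fluorescence intensity.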

[13] = molecular target: Nuclear receptor subfamily 1 group I member 3 (Homo sapiens) (UniProt Q14994); test: qHTS assay to identify small molecule antagonists of the constitutive androstane receptor (CAR) signaling pathway (AID 1224838);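 further: HepG2 cells stably expressing hCAR with CYP2B6 luciferase reporter stimulated by CITCO; nearly all actives have a fitted effect of over 40% in size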; further: potency means the concentration at half of the fitted maximal effect
Summary of the method: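 Antagonist mode used CITCO at a final 50 nM to activate CAR in human hepatoma HepG2 cells carrying stable hCAR and a 2.2 kb CYP2B6 promoter-luciferase construct. Compounds were tested at 15 concentrations over 24 h, with luminescence as the end point.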

[14] = qHTS assay to identify small molecule antagonists of the estrogen related receptor signaling pathway with the pleiotropic PPARgamma coactivator (PGC) from Tox21 10K library (AID 1224841; call rule not given here; further: actives are mostly falling curves and most rising ones were filed inactive; nearly all actives have a fitted effect of over 50% in size; further: potency means the concentration at half of the fitted maximal effect)
Summary of the method: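 Steps: plate 2,000 PGC/ERR cells per well; incubate 6 h at 37 C with 5% CO2; transfer compounds from DMSO stocks by pin tool; incubate 18 h at 37 C; add One-Glo; measure luminescence 30 min later.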

[15] = qHTS assay to identify small molecule agonists of the estrogen related receptor signaling pathway with the pleiotropic PPARgamma coactivator (PGC) from Tox21 10K library (AID 1224842); further: nearly all actives have a fitted effect of over 15% in size
Summary of the method: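 PGC/ERR reporter cells (NTP line) were seeded 2,000 per well, rested 6 h at 37 C/5% CO2, then pin-dosed with compounds in DMSO for 18 h at 37 C; luciferase read by One-Glo luminescence after 30 min at room temperature.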

[16] = molecular target: Thyrotropin receptor (Homo sapiens) (UniProt P16473); test: qHTS assay to identify small molecule agonists of the thyroid stimulating hormone receptor (TSHR) signaling pathway (AID 1224843; calls by dose curve; further: nearly all actives have a fitted effect of over 45% in size)
Summary of the method: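 Compounds are titrated over 15 concentrations, in triplicate, onto TSHR-HEK293 cells seeded at 800/well. Plates sit 30 min at room temperature before cAMP-d2 and anti-cAMP cryptate are added; signal is read after a further hour.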

[17] = qHTS assay to identify small molecule antagonists of the estrogen related receptor (ERR) signaling pathway from Tox21 library (AID 1224848); further: nearly all actives have a fitted effect of over 50% in size
Summary of the method: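 First, 2,000 ERR cells per well were plated and held 6 h at 37 C/5% CO2. Next, compounds in DMSO were pinned in and left 18 h at 37 C. Finally, ONE-Glo was added and luminescence read after 30 min at room temperature.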

[18] = qHTS assay to identify small molecule agonists of the estrogen related receptor (ERR) signaling pathway from Tox21 library (AID 1224849; calls by dose curve; further: nearly all actives have a fitted effect of over 15% in size); conditions: ERR reporter cell line, ONE-Glo luciferase, 18 h; at 92.4 µM (top of the series) unless noted
Summary of the method: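 Cells carrying the ERR reporter were plated and allowed to settle for 6 h, exposed to library compounds for 18 h at 37 C, then lysed with ONE-Glo and luminescence measured.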

[19] = qHTS RealTime-Glo MT Cell Viability Assay in HEK293 cells - 32 hour (AID 1224868)
Summary of the method: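 Homogeneous bioluminescent viability format in HEK293 cells (600 cells/well). Following 5 h at 37 C/5% CO2, 23 nL compound was pintooled; the signal was measured repeatedly during 40 h incubation.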
On the % scale 0 is the no-effect control and ±100 the full control effect.

Sequence of Nuclear receptor subfamily 1 group I member 3 (Homo sapiens) (Q14994 whole entry, looked up): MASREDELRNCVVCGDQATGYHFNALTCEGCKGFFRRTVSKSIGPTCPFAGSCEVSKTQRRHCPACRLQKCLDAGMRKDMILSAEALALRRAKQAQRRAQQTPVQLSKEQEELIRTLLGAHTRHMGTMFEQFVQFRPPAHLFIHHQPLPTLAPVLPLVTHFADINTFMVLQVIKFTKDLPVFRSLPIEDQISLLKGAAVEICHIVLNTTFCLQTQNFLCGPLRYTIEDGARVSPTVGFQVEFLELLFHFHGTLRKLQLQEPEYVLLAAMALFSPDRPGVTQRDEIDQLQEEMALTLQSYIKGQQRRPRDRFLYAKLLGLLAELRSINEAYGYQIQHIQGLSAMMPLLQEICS
Sequence of Thyrotropin receptor (Homo sapiens) (P16473 whole entry, looked up): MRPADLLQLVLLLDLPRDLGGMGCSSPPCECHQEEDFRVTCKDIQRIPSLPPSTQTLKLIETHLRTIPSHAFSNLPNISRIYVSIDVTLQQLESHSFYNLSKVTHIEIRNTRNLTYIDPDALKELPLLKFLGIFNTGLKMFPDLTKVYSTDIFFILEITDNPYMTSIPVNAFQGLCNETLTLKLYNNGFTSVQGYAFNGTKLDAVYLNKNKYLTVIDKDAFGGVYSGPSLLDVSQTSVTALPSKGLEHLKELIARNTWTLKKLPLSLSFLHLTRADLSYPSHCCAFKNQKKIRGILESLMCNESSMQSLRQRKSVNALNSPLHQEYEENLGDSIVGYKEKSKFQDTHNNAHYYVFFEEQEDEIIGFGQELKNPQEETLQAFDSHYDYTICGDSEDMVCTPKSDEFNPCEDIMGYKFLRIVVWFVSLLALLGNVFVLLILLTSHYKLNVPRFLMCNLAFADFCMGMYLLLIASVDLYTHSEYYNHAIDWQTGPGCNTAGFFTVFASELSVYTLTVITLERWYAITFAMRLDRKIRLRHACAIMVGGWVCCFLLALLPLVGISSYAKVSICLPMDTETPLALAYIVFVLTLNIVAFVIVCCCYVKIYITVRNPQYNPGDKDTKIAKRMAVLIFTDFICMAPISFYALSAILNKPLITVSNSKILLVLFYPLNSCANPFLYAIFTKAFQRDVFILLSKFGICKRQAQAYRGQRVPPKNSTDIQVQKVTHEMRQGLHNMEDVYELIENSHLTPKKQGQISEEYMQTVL
Sequence of Luciferin 4-monooxygenase (Photinus pyralis) (P08659 whole entry, looked up): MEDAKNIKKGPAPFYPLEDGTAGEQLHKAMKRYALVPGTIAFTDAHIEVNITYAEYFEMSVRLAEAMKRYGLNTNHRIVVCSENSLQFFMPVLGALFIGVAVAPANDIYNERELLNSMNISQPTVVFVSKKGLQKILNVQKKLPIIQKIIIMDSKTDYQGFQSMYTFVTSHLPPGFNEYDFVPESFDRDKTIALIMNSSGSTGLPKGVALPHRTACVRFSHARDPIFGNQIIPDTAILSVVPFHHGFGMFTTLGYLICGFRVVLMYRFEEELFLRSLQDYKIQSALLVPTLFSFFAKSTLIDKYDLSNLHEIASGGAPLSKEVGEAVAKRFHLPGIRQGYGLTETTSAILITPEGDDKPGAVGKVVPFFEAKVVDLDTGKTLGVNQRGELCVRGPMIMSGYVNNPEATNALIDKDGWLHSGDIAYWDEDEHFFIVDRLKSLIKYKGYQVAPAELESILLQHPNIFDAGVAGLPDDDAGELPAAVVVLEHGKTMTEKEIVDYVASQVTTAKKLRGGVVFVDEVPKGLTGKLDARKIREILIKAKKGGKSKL

Cc1cc(C)c(NC(=O)CN(CC(=O)O)CC(=O)O)c(C)c1Br
inactive: Potency [1] | Potency [2] | outcome [3] | Potency [4] | outcome [5] | Potency [6] | outcome [7] | outcome [8] | Potency [9] | outcome [10] | Potency [11]

COC(=O)c1ccc(C(=O)OC)c(C(=O)OC)c1
inactive: Potency [1] | outcome [12] | outcome [3] | Potency [13] | Potency [4] | outcome [5] | Potency [14] | Potency [15] | outcome [16] | Potency [6] | outcome [8] | Potency [9] | Potency [17] | activity change, positive = activation [18] -1.41% | outcome [10] | Potency [11]

FC(F)(F)C(F)(F)C(F)(F)C(F)(F)C(F)(F)C(F)(F)C(F)(F)C(F)(F)C(F)(F)C(F)(F)F
inactive: viability change, negative = cytotoxic [1] 3.38% [at 8.39 µM] | activity change, negative = inhibition [2] -2.43% [at 10.5 µM] | activity change, negative = cytotoxicity [3] 0.303% [at 8.39 µM] | activity, negative = inhibition [13] 41.9% [at 8.39 µM] | viability change, negative = cytotoxic [5] -2.77% [at 8.39 µM] | activation [16] 1.03% [at 8.39 µM] | activity change, negative = cytotoxicity [6] -0.544% [at 6.97 µM] | activation (H2AX phosphorylation) [7] -0.945% [at 14 µM] | activation [8] -1.11% [at 7.01 µM] | activity change, negative = cytotoxicity [9] 0.329% [at 14 µM] | activity change, negative = cytotoxic [19] -3.25% [at 6.97 µM] | cytotoxicity [11] -6.11% [at 6.97 µM]

CC1(C)OC(=O)Nc2ccc(Br)cc21
inactive: Potency [1] | Potency [2] | outcome [3] | Potency [4] | outcome [5] | outcome [16] | Potency [6] | outcome [7] | outcome [8] | Potency [9] | Potency [19] | Potency [11]

Fc1ccccc1-c1ccccc1
inactive: Potency [1] | outcome [12] | outcome [3] | Potency [13] | Potency [4] | outcome [5] | outcome [16] | Potency [6] | outcome [8] | outcome [10] | Potency [19] | Potency [11]

O=C(O)Cc1cc(I)c(Oc2cc(I)c(O)c(I)c2)c(I)c1
active: Potency [6] 24.1 µM
inactive: Potency [1] | outcome [12] | outcome [3] | Potency [13] | Potency [4] | outcome [5] | Potency [9] | outcome [10] | Potency [19] | Potency [11]

COC(=O)CCCCCCCCC(=O)OC
inactive: Potency [1] | Potency [2] | outcome [3] | outcome [5] | Potency [14] | Potency [15] | outcome [16] | Potency [6] | outcome [7] | outcome [8] | Potency [9] | Potency [17] | activity change, positive = activation [18] 0.842% | outcome [10] | Potency [19] | Potency [11]

CO
inactive: Potency [1] | outcome [12] | outcome [3] | Potency [13] | Potency [4] | outcome [5] | Potency [14] | Potency [15] | outcome [16] | Potency [6] | outcome [7] | outcome [8] | Potency [9] | Potency [17] | activity change, positive = activation [18] -0.295% | outcome [10] | Potency [19] | Potency [11]

O=S(=O)(c1cccc2cnccc12)N1CCCNCC1
inactive: Potency [1] | Potency [2] | Potency [4] | outcome [5] | Potency [15] | outcome [16] | Potency [6] | outcome [7] | Potency [9] | activity change, positive = activation [18] -26.8% [at 42.5 µM] | outcome [10] | Potency [11]
active: Potency [13] 13.3 µM | Potency [14] 23.7 µM
